# Data from PubChem BioAssay.
# Unmarked numbers belong to inactive results. How the calls were made is not given here.
# Target: Pantothenate synthetase (Mycobacterium tuberculosis (strain ATCC 25618 / H37Rv)) (UniProt P9WIL5)
# Assay: Coupled enzyme confirmation of inhibitors against recombinant Mtb PanC (AID 375);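 further: 0% = full reaction with vehicle and 100% = no enzyme background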
# Conditions: coupled enzyme assay; at 10 µM, active compounds read high
# Sequence of Pantothenate synthetase (Mycobacterium tuberculosis (strain ATCC 25618 / H37Rv)) (P9WIL5 whole entry, looked up): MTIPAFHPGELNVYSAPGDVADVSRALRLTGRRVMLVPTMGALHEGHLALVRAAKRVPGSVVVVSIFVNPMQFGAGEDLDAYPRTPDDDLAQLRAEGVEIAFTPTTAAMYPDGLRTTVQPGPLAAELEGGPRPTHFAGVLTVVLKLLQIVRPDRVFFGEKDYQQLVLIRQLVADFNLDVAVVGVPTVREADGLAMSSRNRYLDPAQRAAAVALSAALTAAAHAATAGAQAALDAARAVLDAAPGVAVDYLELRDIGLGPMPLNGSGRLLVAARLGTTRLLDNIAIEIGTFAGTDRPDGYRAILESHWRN
row,Compound,inhibition [%]
1,Cc1ccc(S(=O)(=O)CC2CSc3nnc(C)c(=O)n32)cc1 (stereo not given),0
2,CCOC(=O)c1cc(CC)sc1NC(=O)COC,7
3,COc1cccc(C2CC(=O)Nc3c2c(=O)n(C)c(=O)n3C)c1OC (stereo not given),6
4,COc1ccc(C2C(=O)N(C3CCCCC3)CC(=O)N2Cc2ccco2)cc1 (stereo not given),6
5,CCCS(=O)(=O)C(=C1Nc2ccccc2N1)S(=O)(=O)CCC,1
6,CCOc1ccc(OCc2cccc(C(=O)O)c2)cc1,6
7,Cc1sc(NC(=O)CSc2nc(N)n(CC(=O)c3ccccc3)n2)c(C#N)c1C,4
8,Cc1nc(C)c(C(=O)Nc2ccc(C)c(F)c2)o1,5
9,C[C@@H]1C[C@H]2[C@@H]3C[C@H](F)C4=CC(=O)C=C[C@]4(C)[C@@]3(F)[C@@H](O)C[C@]2(C)[C@@]1(O)C(=O)COC(=O)C(C)(C)C,0
10,Cc1cccc(-n2c(=O)cc(N3CCN(c4ccc(F)cc4)CC3)[nH]c2=O)c1,0
11,Cc1noc(NS(=O)(=O)c2ccc(NC(=O)CCC3CCCC3)cc2)c1C,0
12,Cc1cc(=O)oc2cc(OCC#N)ccc12,0
13,Fc1cccc(NCc2cn3ccccc3n2)c1,0
14,CCOC(=O)C1=C(C)NC(=O)C(C#N)C1c1ccco1 (stereo not given),5
15,CCOC(=O)c1oc2c(CN3CCN(C)CC3)c(O)ccc2c(=O)c1-c1ccccc1OC,0
16,CCCc1nnc2n1N=C(c1ccc(-c3cc(Cl)ccc3Cl)o1)CS2,0
17,COc1ccc(OC)c(NC(=O)C23CCC(C)(C(=O)C2)C3(C)C)c1 (stereo not given),3
18,Cc1nnc(C)c2c(C)n(Cc3ccc4c(c3)OCO4)c(C)c12,0
19,Cc1ccc2[nH]c(=O)c(C(c3nnnn3CCc3ccccc3)N3CCOCC3)cc2c1 (stereo not given),6
20,COC(=O)c1ccccc1NC(=O)Cn1ccnc1,0

row,Compound,inhibition [%]
1,Cn1c(SCc2nnc3n2CCCCC3)nc2ccccc21,0
2,COc1ccc(CNS(=O)(=O)c2ccc3oc(C(=O)O)c(C)c3c2)cc1,0
3,O=C(CSCc1cccc(F)c1)N1CCN(c2ccccc2)CC1,4
4,COc1cc(C(=O)OCc2cc3ccccc3[nH]c2=O)cc(OC)c1OC,4
5,C=CCn1c(SCC(=O)NC2CCCCC2)nnc1-c1sc(N)nc1C,7
6,N#CC(C(=O)c1ccco1)c1ccccn1 (stereo not given),3
7,COCc1cc(C)c2c(N)c(C#N)sc2n1,1
8,CCc1nc(SCC(=O)Nc2nccs2)c2oc3ccccc3c2n1,0
9,CC(=O)C1=C(C)NC(SCSc2ccccc2)=C(C#N)C1c1cccnc1 (stereo not given),4
10,Clc1ccccc1-c1nnc2sc(-c3ccccn3)nn12,0
11,COc1ccc2[nH]c(=O)c(CN(Cc3cccs3)S(=O)(=O)c3cccc4nsnc34)cc2c1,0
12,COc1ccccc1C(=O)NC(C)C(c1cccs1)N1CCN(C)CC1 (stereo not given),3
13,COc1ccc2cc(CN(CCO)C(=O)c3ccc(Br)cc3)c(=O)[nH]c2c1,14
14,COC(=O)CC1SCCNC1=O (stereo not given),0
15,CCCC1Cc2c(sc3ncnc(N)c23)CO1 (stereo not given),0
16,O=C(CSc1nc(N2CCCCC2)nc(N2CCCCC2)n1)Nc1nccs1,0
17,CCN(CC)S(=O)(=O)c1ccc(NC2c3ccccc3C(=O)N2CCN2CCOCC2)cc1 (stereo not given),0
18,CCOC(=O)CN1C(=O)C2(OCCCO2)c2ccccc21,1
19,O=C(O)CCCC(=O)Nc1nc(-c2ccc(F)cc2)cs1,0
20,Cc1ccccc1NS(=O)(=O)c1ccc(NC(=O)c2ccco2)cc1,0
